High-throughput results (PubChem BioAssay)
Only some compounds are listed: those with a hit (about 21% of all), similar ones and a draw of the others.
TDP1 cell noCPT: qHTS for Inhibitors of human tyrosyl-DNA phosphodiesterase 1 (TDP1): qHTS in cells in absence of CPT; DT40 Tdp1-/- hTDP1 cells, no CPT, ATP luminescence, 48 h; 420,000 compounds, 15% hits; Potency, µM (top dose mostly 46.2 µM), usual class: inhibitors; note: nearly all actives have a fitted effect of over 55% in size
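Luminescent ATP content (CellTiter-Glo) served as the growth readout. Knockout chicken DT40 cells expressing human TDP1 were exposed to compounds without camptothecin for a minimum 48 hr at 37 °C.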
RORg inh: inhibitors of mouse ROR gamma transcriptional activity | P51450 | Drosophila S2 Gal4-RORgamma UAS-luciferase reporter, 20 h | Potency, µM (top dose mostly 53.6 µM), most hits filed as inhibitors | 310,000 compounds, 5.4% hits; note: nearly all actives have a fitted effect of over 60% in size
Target sequence (P51450 whole entry, looked up, the tested form may be a part): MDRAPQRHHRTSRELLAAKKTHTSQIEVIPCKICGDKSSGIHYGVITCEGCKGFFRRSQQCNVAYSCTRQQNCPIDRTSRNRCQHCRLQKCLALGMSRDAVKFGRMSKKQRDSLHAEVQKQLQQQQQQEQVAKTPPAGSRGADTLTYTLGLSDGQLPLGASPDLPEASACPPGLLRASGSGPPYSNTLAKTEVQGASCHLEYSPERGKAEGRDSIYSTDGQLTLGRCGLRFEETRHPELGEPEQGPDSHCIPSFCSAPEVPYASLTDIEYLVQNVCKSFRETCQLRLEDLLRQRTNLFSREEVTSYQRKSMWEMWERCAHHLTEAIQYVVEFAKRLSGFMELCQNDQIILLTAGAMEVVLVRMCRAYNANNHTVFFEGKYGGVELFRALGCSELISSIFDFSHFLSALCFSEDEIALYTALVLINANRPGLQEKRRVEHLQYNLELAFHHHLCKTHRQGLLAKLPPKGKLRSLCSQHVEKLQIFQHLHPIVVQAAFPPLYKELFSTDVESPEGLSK
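Read-out: Photinus luciferase luminescence; inhibitors lower reporter signal. Insect Schneider cells with Gal4-ROR gamma fusion under metallothionein promoter, UAS reporter; 700 uM final copper sulfate induction, 20 hr, ambient temperature.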
IL1B secr inh: inhibitors of inflammasome signaling (IL-1 beta secretion); activity change, % at 57.5 µM; AID 743279; 360,000 compounds, 4.7% hits; THP-1 LPS/ATP IL-1B secretion, AlphaLISA, 16 h; stronger effect = lower value; in the data active = activity change below about -50%; inconclusive = mostly about -30% to -49%
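Secreted IL-1B measured by AlphaLISA bead assay after 16 h compound exposure of THP-1 cells; compounds (final up to 57.5 uM) added 1 h before LPS (250 ng/mL) and ATP (1.25 mM) stimulation; lower signal means less secretion.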
ELG1 DNA repair: blocks ELG1-dependent DNA repair in HEK293T cells | HEK293T ELG1-luciferase reporter, luminescence, 16 h; DNA damage induced by 5-fluorouridine | Potency, µM (series often up to 46.1 µM), hits mostly inhibitors | 330,000 compounds, 2.3% hits | AID 504467; note: nearly all actives have a fitted effect of over 55% in size
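Reporter activity after DNA damage by 5-fluorouridine is monitored. Compound-treated cells incubate 16 hr at 37 °C, then ONE-Glo is added for 30 min before luminescence reading.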
Gal4-VP16 FLuc: counter-screen for ROR gamma inhibitors: Gal4-VP16 reporter; Drosophila S2 Gal4-VP16 UAS-luciferase, luminescence, 20 h; Potency, µM (titrated, usually from 53.6 µM), hits mostly inhibitors; 310,000 compounds, 3.5% hits; AID 2546;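 note: Gal4-VP16 expression switched on by copper sulfate through the metallothionein promoter; nearly all actives have a fitted effect of over 50% in size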
DT40 TDP1 CPT: DT40-hTDP1 cell growth loss with CPT | chicken DT40 Tdp1-/-;hTDP1 cells + 20 nM CPT, ATP luminescence, 48 h | Potency, µM (titrated, usually from 46.2 µM), most hits filed as inhibitors | 420,000 compounds, 12% hits; note: nearly all actives have a fitted effect of over 55% in size
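Cell growth measured by CellTiter-Glo luminescence after a minimum 48 h, 37 C compound exposure with 20 nM CPT in Tdp1-knockout DT40 cells stably expressing hTDP1, seeded 400/well; qHTS titration format.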
Numbers stand for hits; . = inactive; ? = inconclusive; / = no result shown; [ ] = dose if it differs, or a comment. Unless noted, calls come from the whole dose curve; as a rule, active = well fitted curve in the direction sought with a large enough effect; inconclusive = small, poorly fitted or top-dose-only effect, or another doubt; inactive = no such curve, though single readings can be large; an effect the other way counts as inactive or inconclusive.

SMILES	TDP1 cell noCPT	RORg inh	IL1B secr inh	ELG1 DNA repair	Gal4-VP16 FLuc	DT40 TDP1 CPT
CC(=O)Nc1cccc(-c2ccnc3c2CC(C)(C(=O)Nc2ccc(Cl)cc2)O3)c1 (stereo not given)	4.1µM	/	.	/	/	1.6µM
CC12COC3(C(=O)Nc4ccc(Cl)cc4)CC1CCC32C (stereo not given)	?	.	.	?	.	?
CCOC(=O)CSc1nc(C)c(C(C)=O)cc1C(N)=O	.	.	-57	.	.	.
C=CC[C@@H](CC(=O)N[C@H](CO)Cc1ccccc1)C(=O)N[C@@H](COC(=O)[C@@H](CC=C)Cc1ccc(F)cc1)Cc1ccccc1	?	/	.	?	/	?
O=C1NNC(=O)C2C3C=CC(C4CC34)C12 (stereo not given)	.	.	.	.	.	.
Cc1c(NC(=O)Nc2ccc(Cl)c(Cl)c2)sc2nc3n(c(=O)c12)CCC(C)CC3 (stereo not given)	8.2µM	/	/	/	/	5.2µM
COCCCNC(=O)CC1C[C@H](C(=O)N2CCOCC2)[C@@]2(CCC3CCCC3)c3[nH]c4ccc(OC)cc4c3CCN2C1=O (stereo not given in full)	.	/	.	.	/	?
c1ccc(Cn2ccc(-c3cnc(-c4ccccc4)s3)n2)cc1	18µM	?	.	?	.	?
Cn1c(SCc2ccccc2)nc2c1c(=O)[nH]c(=O)n2C	.	.	.	.	.	.
Cc1ccc(S(=O)(=O)N(C)c2ccc(OCC(=O)NCC3(N(C)C)CCCCC3)cc2)cc1	?	/	.	.	/	?
COc1ccc2nc(N/C(N)=N/C(=S)Nc3ccc(C)c(C)c3)nc(C)c2c1	/	0.79µM	/	.	?	/
COc1cc(OC)cc(C(=O)N/N=C/c2ccc(OC)c(COc3ccc4ccccc4c3)c2)c1	6.5µM	.	.	?	.	4.1µM
Cc1cccc(CNC(=O)C2CCN(S(=O)(=O)c3cccc4nonc34)CC2)c1	.	/	/	/	/	.
Cc1cc(C)n(-c2ccc(C(=O)OCC(=O)Nc3cc(S(C)(=O)=O)ccc3Cl)cc2)n1	.	/	.	.	/	.
Cc1cc(-c2nn(-c3ccccc3)cc2/C=C2\SC(N)=NC2=O)ccc1OC(C)C	?	.	.	?	.	?
Cc1ccc(S(=O)(=O)N(C)C)cc1NC(=O)COC(=O)CSc1ccccc1	.	/	.	.	/	.
Cc1ccc(C)c(NC(=O)Cn2nnc(C(=O)NCCc3ccccc3)c2N)c1	.	/	/	/	/	.
COc1cc(OC)cc(C2=Cc3ccc(OC)cc3C(CC(C)=O)N2c2ccc(-c3cccs3)cc2)c1 (stereo not given)	8.2µM	/	.	/	/	20.6µM
CC(N)c1csc(NC(=O)Nc2cccc(C(F)(F)F)c2)n1 (stereo not given)	?	/	-102.2	/	/	?
Cc1ccc(C(=O)N2CCCC(C(=O)c3cc(F)ccc3F)C2)s1 (stereo not given)	?	.	.	.	.	?
Cc1cc(C)c2c(=O)cc(CSCC(=O)Nc3ccccc3Cl)[nH]c2c1	.	/	/	/	/	.
CCc1c(C)nc2c(Br)cccc2c1SCCC#N	?	.	.	.	.	?
OCC(Cc1ccccc1)NCc1ccccc1C(F)(F)F (stereo not given)	.	.	.	.	.	.
CCOc1cc(NC(=S)NCC2CCCO2)c(OCC)cc1NC(=O)c1ccccc1 (stereo not given)	.	6.3µM	.	?	11µM	.
O=C(O)[C@@H](O)[C@@H](O)[C@@H](O[C@H]1O[C@@H](CO)[C@@H](O)[C@@H](O)[C@@H]1O)[C@@H](O)CO	/	.	/	/	.	/
SMILES	TDP1 cell noCPT	RORg inh	IL1B secr inh	ELG1 DNA repair	Gal4-VP16 FLuc	DT40 TDP1 CPT
CC(=O)Nc1nc2ccccc2n1Cc1ccccc1Cl	8.2µM	0.89µM	-56	?	2.2µM	21µM
Cc1cccc2cc(CN(Cc3cccs3)C3(c4nnnn4C4CCCC4)CCCC3)c(=O)[nH]c12	20.6µM	.	.	.	.	?
CCn1c(SCC(=O)N2CCN(c3ccccc3F)CC2)nnc1-c1ccoc1C	?	.	.	?	.	?
COc1cccc(NC(=O)CSc2nnc(-c3cc(C)[nH]n3)n2N)c1	.	.	.	.	.	.
O=C(O)CCCCCN1C(=O)/C(=C\c2ccc(-c3ccc(Cl)cc3)o2)SC1=S	?	.	.	.	.	?
COCCNC(=S)NN=C1CCCCC1	5.17µM	12.6µM	.	.	?	5.17µM
O=C1Nc2cnc(Cl)nc2Nc2ccccc21	.	/	.	/	/	.
N#C/C(=C/c1ccc(N2CCCCCC2)o1)c1ccc(F)cc1	4.6µM	/	-70	/	/	5.2µM
Cc1cc(OCC(=O)Nc2ccccc2C)no1	.	/	.	?	/	.
COc1ccc(CCn2c3c(c(=O)[nH]c2=S)CN(C)CN3)cc1OC	.	/	/	/	/	.
CSc1nnc(-c2ccccc2N=Cc2c(C)[nH]n(-c3ccc4ccccc4c3)c2=O)c(=O)[nH]1	?	.	.	?	.	21µM
CCCCN(CC)S(=O)(=O)c1ccc(C(=O)N(CCCN(C)C)c2nc3cc(C)cc(C)c3s2)cc1	23µM	11µM	-178	.	?	?
COc1ccc(NC(=S)NC(C)C(c2ccccc2)N2CCOCC2)cc1 (stereo not given)	.	4.5µM	.	.	?	?
COc1ccc(Cl)cc1NC(=O)Cn1nnc(C(=O)NCc2cccs2)c1N	1.16µM	/	/	/	/	4.61µM
COc1cc(CCC(=O)Nc2ccc(C)c(S(=O)(=O)N(C)C)c2)cc(OC)c1OC	20.6µM	.	.	9.2µM	.	14.6µM
CCCCCCN1C[C@@H](n2cc(-c3ccc(F)cc3)nn2)[C@H](O)C[C@@H]1c1ccccc1	13µM	/	.	/	/	?
CN(C)c1ccc(/C=N/NC(=S)NCc2ccco2)cc1	18µM	1.8µM	.	.	5µM	?
O=C(c1cccs1)N1C[C@@H](n2cc(C3CC3)nn2)[C@H](O)C[C@@H]1c1ccccc1	?	/	.	/	/	.
N#Cc1ccsc1NC(=O)c1cccc([N+](=O)[O-])c1	?	.	.	5.8µM	.	.
Cc1ccc(C)c(N/C(N)=N/c2nc(C)cc(C)n2)c1	13µM	.	-111	.	.	21µM
Cc1ccc(C)c(N(C)C(=O)c2coc(=O)c3ccccc23)c1	23µM	.	.	.	.	?
COc1ccc(NC(=O)Cn2nnc(-c3ccccc3F)n2)cc1	.	.	.	.	.	.
